The supplement of paper PMC9446081
± gives the standard deviation of the averaged measurements.

Biological target: T1, MurF (UniProt P11880)
T1 sequence (whole entry): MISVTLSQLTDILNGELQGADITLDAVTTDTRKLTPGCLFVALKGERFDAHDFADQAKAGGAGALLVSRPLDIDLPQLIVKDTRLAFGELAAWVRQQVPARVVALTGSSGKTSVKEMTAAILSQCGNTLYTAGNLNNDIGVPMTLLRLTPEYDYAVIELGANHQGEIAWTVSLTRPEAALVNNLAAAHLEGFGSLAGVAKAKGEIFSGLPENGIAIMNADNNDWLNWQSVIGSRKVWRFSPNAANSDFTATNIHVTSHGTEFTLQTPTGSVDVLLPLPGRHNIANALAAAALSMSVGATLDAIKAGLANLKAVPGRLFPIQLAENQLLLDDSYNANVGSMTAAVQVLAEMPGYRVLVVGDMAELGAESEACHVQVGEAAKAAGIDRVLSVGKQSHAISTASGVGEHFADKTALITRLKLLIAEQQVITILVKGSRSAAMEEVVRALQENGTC
Assay: relative enzymatic activity vs untreated control (fraction); higher = less inhibition
Details: 100 µM; incubation time: 2 h at 37 C
Procedure: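 In vitro enzymatic inhibition assays (ProFoldin kits) for 12 purified essential E. coli enzymes or complexes, each treated with 218 active antibacterial compounds at 100 µM for 2 h at 37°C. Read-outs were fluorescence or absorbance (phosphate detection, dye binding), converted to activity via standard curves and expressed relative to untreated DMSO controls.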

Row | Compound | relative enzymatic activity
1 | CN(C)[C@@H]1C(=O)C(C(N)=O)=C(O)[C@@]2(O)C(O)=C3C(=O)c4c(O)cccc4[C@](C)(O)[C@H]3C[C@@H]12 | 0.983 ± 0.2
2 | Cc1c(N)nc([C@H](CC(N)=O)NC[C@@H](N)C(N)=O)nc1C(=O)N[C@H](C(=O)N[C@@H](C)[C@H](O)[C@@H](C)C(=O)N[C@@H](C(=O)NCCc1nc(-c2nc(C(=O)NCCC[S+](C)C)cs2)cs1)[C@@H](C)O)[C@@H](O[C@H]1O[C@H](CO)[C@H](O)[C@@H](O)[C@H]1O[C@H]1O[C@H](CO)[C@@H](O)[C@H](OC(N)=O)[C@@H]1O)c1cnc[nH]1 | 1.15 ± 0.074
3 | CNC1C(O)C(OC2C(N)CC(N)C(OC3OC(C(C)O)C(O)C(O)C3N)C2O)OCC1(C)O (centres undefined) | 0.95 ± 0.18
4 | CN[C@H]1C[C@@H](N)[C@H](O)[C@@H](O[C@@H]2O[C@H](CO)[C@H](O)[C@@H]3O[C@@]4(O[C@H]23)O[C@H]([C@@H](N)CO)[C@H](O)[C@H](O)[C@H]4O)[C@@H]1O | 1.17 ± 0.035
5 | O=[N+]([O-])C(Br)(CO)CO | 0.946 ± 0.23
6 | C[CH2][Hg][S]c1ccccc1C(=O)[O-].[Na+] | 0.982 ± 0.28
7 | CCCCCCCCCCCCCCCC[n+]1ccccc1 | 0.08 ± 0.011
8 | CN(C)[C@@H]1C(=O)[C@@H](C(N)=O)C(=O)[C@@]2(O)C(=O)[C@H]3C(=O)c4c(O)ccc(Cl)c4[C@@](C)(O)[C@H]3C[C@@H]12 | 1.2 ± 0.021
9 | Cc1nc2c(=O)n(C)c(=O)nc-2n(C)n1 | 0.965 ± 0.26
10 | CN(C)[C@@H]1C(=O)[C@H](C(N)=O)C(=O)[C@@]2(O)C(=O)[C@@H]3C(=O)c4c(O)cccc4[C@@](C)(O)[C@H]3C[C@@H]12 | 0.998 ± 0.19
11 | CCn1cc(C(=O)[O-])c(=O)c2cc3c(cc21)OCO3.[K+] | 0.962 ± 0.22
12 | [O-][n+]1ccccc1[S][Zn][S]c1cccc[n+]1[O-] | 0.973 ± 0.15
13 | Cc1c(N)nc([C@H](CC(N)=O)NC[C@@H](N)C(N)=O)nc1C(=O)N[C@H](C(=O)N[C@@H](C)[C@H](O)[C@@H](C)C(=O)N[C@@H](C(=O)NCCc1nc(-c2nc(C(=O)NCCC[S+](C)C)cs2)cs1)[C@@H](C)O)[C@@H](O[C@H]1O[C@H](CO)[C@H](O)[C@@H](O)[C@H]1O[C@H]1O[C@H](CO)[C@@H](O)[C@H](OC(N)=O)[C@@H]1O)c1c[nH]cn1 | 0.537 ± 0.75
14 | Cn1ncnc2c(=O)n(C)c(=O)nc1-2 | 0.797 ± 0.21
15 | O=S(=O)(O)O.Oc1cccc2cccnc12 | 0.951 ± 0.29
16 | Oc1cc(Cl)ccc1Oc1ccc(Cl)cc1Cl | 1.12 ± 0.27
17 | COP(=S)(OC)Oc1cc(Cl)c(Cl)cc1Cl | 1.05 ± 0.2
18 | CN1C(=O)[C@]23CC4=CC=C[C@H](O)[C@H]4N2C(=O)[C@@]1(CO)SS3 | 0.973 ± 0.26
19 | CCCCCCCCCCCCCCCC[n+]1ccccc1.[Cl-] | 0.0685 ± 0.0074
20 | CC(=O)Oc1ccc(Cl)c2cccnc12 | 0.983 ± 0.21
21 | CCCCCCCCCCCCCCCC[N+](C)(C)C.[Br-] | 0.112 ± 0.021
22 | CC(=O)[O][Hg][c]1ccccc1 | 1.08 ± 0.26
23 | O=C1C=C2C(=CCOC2O)O1 (centres undefined) | 0.903 ± 0.18
24 | O=[N+]([O-])c1ccc(N(CCO)CCO)c2c1no[n+]2[O-] | 0.923 ± 0.15
